Laboratory results taken from PubChem BioAssay AID1851 (National Center for Advancing Translational Sciences (NCATS), 2009).
In all, about 16,000 compounds went through this assay and about 4,000 (25%) were called active. Inconclusive results (about 26%) are left out. Calls follow the shape of the dose curve; as a rule, active = well fitted curve in the direction sought with a large enough effect; inconclusive = small, poorly fitted or top-dose-only effect, or effect the other way; inactive = no such curve, though single readings can be large or run the other way. Not all results are given here.

The compounds below were run against Cytochrome P450 2C9 (Homo sapiens) (UniProt P11712) (assay: Cytochrome panel assay with activity outcomes). Details: recombinant CYP, pro-luciferin dealkylation, luminescence, p450-cyp2c9; series mostly up to 57.1 µM; activity, negative = inhibition: at the top concentration.
Sequence of Cytochrome P450 2C9 (Homo sapiens) (P11712 whole entry, looked up): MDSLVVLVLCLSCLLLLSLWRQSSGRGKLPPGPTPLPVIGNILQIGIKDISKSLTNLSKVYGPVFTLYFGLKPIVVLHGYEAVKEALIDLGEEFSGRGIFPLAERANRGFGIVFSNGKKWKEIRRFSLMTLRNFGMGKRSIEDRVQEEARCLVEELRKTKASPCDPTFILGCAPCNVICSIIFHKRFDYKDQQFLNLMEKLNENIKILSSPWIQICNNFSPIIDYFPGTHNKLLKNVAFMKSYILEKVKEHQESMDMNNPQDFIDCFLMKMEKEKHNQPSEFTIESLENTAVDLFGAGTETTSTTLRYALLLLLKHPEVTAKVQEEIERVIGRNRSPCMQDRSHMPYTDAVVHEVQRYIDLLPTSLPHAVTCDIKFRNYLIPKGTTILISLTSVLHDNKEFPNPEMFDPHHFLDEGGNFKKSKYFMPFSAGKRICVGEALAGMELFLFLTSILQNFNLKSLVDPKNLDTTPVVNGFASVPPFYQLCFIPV
% is scaled to controls: 0 for no effect and ±100 for the full control effect.

activity, negative = inhibition, inactive:
COC(=O)C/C=C\[C@@H](C)[C@@H](/C=N\O[C@@H](C)CN1CCCCc2nc(C)c(C)cc21)NS(=O)(=O)c1ccc(C)cc1 -13.5% [at 11.4 µM]
N[C@@H](Cc1nn[nH]n1)C(=O)O -8.85% [at 11.4 µM]
CCN1C(=O)[C@H]2[C@H]3[C@H](O)[C@H](O)C/C(=N/OCC[C@H]4C=C[C@H](OC(C)=O)[C@@H](COC(C)=O)O4)[C@@H]3CC[C@@H]2C1=O -15% [at 11.4 µM]
CCCN(C/C=C\I)[C@@H]1CCc2cccc(O)c2C1 -11.2%
COc1ccc(-c2nc3cnc(N(C)C)nc3n(CCc3ccccc3)c2=O)cc1 -20.6%
C[C@](O)(C(=O)Nc1ccc(S(=O)(=O)c2ccccc2)cc1)C(F)(F)F -10.9%
NC(=O)c1ccc(-c2nc(-c3ccc4c(c3)OCO4)c(-c3ccccn3)[nH]2)cc1 -18.5%
CCN(C(=S)Nc1ccccc1F)C1CCCCC1 -17%
COc1ccc2nccc(SCC(=O)O)c2c1 -6.85% [at 11.4 µM]
COc1ccc2oc(=O)c(NC(=O)C3CCCCC3)cc2c1 -3.66%
Cc1noc(C)c1-c1nccc(NCc2cccnc2)n1 3.9% [at 2.29 µM]
Cc1nc2cnc(N(C)C)nc2n(C)c1=O -11.2%
Cc1ccc(CCN2CC(C(=O)NCCN3CCOCC3)CC2=O)cc1 (stereo not given) -10.2%
O=C(O)c1cccc(C(=O)O)c1S(=O)Cc1ccccc1 (stereo not given) 7.56% [at 11.4 µM]
Cc1ccccc1C(=O)c1cccn1CC(=O)NCc1ccco1 -24.1%
O=C(c1ccc(CN2CCc3ccccc3C2)cc1)N1CCc2ccccc2C1 -19.2%
CCCN1CCN(C(=O)CN2C(=O)CC(C)(C)S(=O)(=O)c3ccccc32)CC1 -26.4%
O=C(c1ccccc1)c1cc(F)c(N2CCOCC2)cc1Cl -25.9%
O=C(O)CC(O)C(=O)O (stereo not given) -7.21%
CSCC[C@@H]1NC(=O)C/C=C\[C@@H](C)COC(=O)[C@H](C)COC1=O -7.38% [at 11.4 µM]
COc1ccccc1-c1ccc2ncnc(N(C)C)c2c1 -21.1% [at 2.29 µM]
NC(N)=N/N=C\c1ccc(C2CCNCC2)cc1 2.7% [at 11.4 µM]
Cc1nnc(SCC(=O)NCC2CCCCC2)n(N)c1=O -28.7%
OCCNc1nc2ccccc2[nH]1 -17.9%
COc1cccc(CNCCNC(=O)c2nonc2N)c1 -25.2%
COc1cccc(C2=NOC(C(=O)NCCN3CCOCC3)C2)c1 (stereo not given) -23.4%
COc1ccc(CC(=O)O/N=C(\N)Cc2ccc(OC)cc2)cc1 -27.8%
O=c1n(-c2ccccc2)c(=O)n2n1CC[C@H]1/C(=N\OCc3ccccc3)[C@H]3O[C@@H]3[C@@H](O)[C@@H]12 25.1% [at 11.4 µM]
O=C(O)C12CC3(C(=O)O)CC(C(=O)O)(CC(C(=O)O)(C1)C3=O)C2=O -3.16% [at 11.4 µM]
Cc1cccc(CNc2ccnc(-c3ccoc3)n2)c1 -14.6% [at 2.29 µM]
CN(C)Cc1ccccc1-c1cncnc1NCc1cccs1 -10.6% [at 2.29 µM]
c1ccc2c(N3CCOCC3)nc(-c3ccoc3)nc2c1 11.8% [at 2.29 µM]
Cn1c(=O)n2n(c1=O)[C@H]1[C@H](O)[C@H]3O[C@H]3C(=O)[C@H]1CC2 7.6% [at 11.4 µM]
Clc1ccccc1-c1nc(NC2CCNCC2)c2ccccc2n1 2.89% [at 2.29 µM]
CN(C)Cc1ccccc1-c1nccc(NC2CC2)n1 5.88% [at 2.29 µM]
CO[C@H]1COC(=O)[C@H](C)COC(=O)[C@@H](Cc2ccccc2)NC(=O)C/C=C\[C@H]1C -8.74% [at 11.4 µM]
COCCNc1ncnc2ccc(-c3ccc(N(C)C)cc3)cc12 -3.32% [at 2.29 µM]
Cc1cc2c(nc1C)CCCN2CC(O)CN1CCCc2nc(C)c(C)cc21 -10.8% [at 11.4 µM]
N=C(N)SCC(=O)O -5.65% [at 11.4 µM]
COc1ncc2nc(-c3cn(C)c4ccccc34)c(=O)n(C)c2n1 13.9%
Clc1ccc2c(NCCNC3CCCCC3)ccnc2c1 -4.74% [at 11.4 µM]
CCN1C(=O)[C@H]2[C@H]3[C@H](O)[C@H](O)C/C(=N/OCC(C)C)[C@H]3CC[C@@H]2C1=O -3.02% [at 11.4 µM]
COC(=O)C/C=C\[C@H](C)[C@@H](OC)c1ccccc1Br -6.68% [at 11.4 µM]
Nc1nc(-c2cc(-c3cccc4ccccc34)nc(N)n2)cc(-c2cccc3ccccc23)n1 10.6% [at 11.4 µM]
Cc1cc2c(c(=O)o1)[C@@H](O)[C@H]1O[C@@H]1C2=O -1.55% [at 11.4 µM]
CN(Cc1ccco1)c1ccnc(-c2ccccc2C(F)(F)F)n1 -4.94% [at 2.29 µM]
CC(=O)OC[C@@H]1O[C@H](C/C=N\OC[C@@H](O)COCc2ccco2)C=C[C@@H]1OC(C)=O 24.5% [at 11.4 µM]
Cc1cnc2cc(Cl)ccc2c1SCC(=O)O 3.69% [at 11.4 µM]
N#C[C@H]1CN[C@H](N)N[C@@H]1N -4.64% [at 11.4 µM]
CO[C@H]1COC(=O)CCC[C@@H](C)[C@H](OC)COC(=O)[C@H]2CCCN2C(=O)C/C=C\[C@@H]1C 5.44% [at 11.4 µM]
c1cncc(-c2cc(-c3cc(-c4cccnc4)n[nH]3)[nH]n2)c1 8.46% [at 11.4 µM]
CC(C)[C@H](CO)Nc1nc(Nc2ccc(C(=O)O)c(Cl)c2)c2ncn(C(C)C)c2n1 15.2%
CC(C)Oc1cccc(-n2c(CCc3c[nH]c4ccc(Br)cc34)nc3ccccc3c2=O)c1 0.809%
Cc1c(O)c(=O)n(-c2ccccc2)n1C -6.28% [at 25.6 µM]
C[N+]1(CCC(=O)c2ccco2)CC2CCC(CC2)C1 (stereo not given) 6.14% [at 11.4 µM]
c1ccc(CNc2cc(-c3ccoc3)ncn2)cc1 -12.4% [at 2.29 µM]
COCCNc1nc(-c2cccc(OC)c2)nc2ccccc12 -26.4% [at 2.29 µM]

AC50, active:
COc1cccc(/C=N/NC(=O)c2cccc([N+](=O)[O-])c2)c1OS(=O)(=O)c1ccc(C)cc1 3550 nM
CC(/C=N/NC(=O)c1cccc([N+](=O)[O-])c1)=C\c1ccccc1 355 nM
COc1ccc(/C=N/NC(=O)c2cccc([N+](=O)[O-])c2)cc1OS(=O)(=O)c1ccc(C)cc1 891 nM
Cc1cccc(N2CCN(C(=O)CSCc3c(C)noc3C)CC2)c1C 12600 nM
C/C(=C\c1ccco1)C1C(C#N)=C(N)Oc2n[nH]c(-c3ccccc3)c21 (stereo not given) 89.1 nM
O=C(NCCNc1ccc([N+](=O)[O-])cc1)c1ccccc1Br 14100 nM
CCCC(=O)Nc1ccc2nc(SCC(=O)Nc3ccc(N4CCOCC4)c(Cl)c3)sc2c1 2240 nM
O=C(/C=C/c1ccco1)NC(=S)Nc1ccc(N2CCOCC2)c(Cl)c1 4470 nM
Cc1ccc(NC(=O)CSCC(=O)Nc2ccc(N3CCOCC3)c(Cl)c2)cc1 5010 nM
Cc1ccc(NC(=O)c2cc(N3C(=O)C4CC=CCC4C3=O)ccc2N2CCOCC2)cc1Cl (stereo not given) 11200 nM
COc1ccc(C2/C(=C(/O)c3ccccc3)C(=O)C(=O)N2c2ccccn2)c(OC)c1 (stereo not given) 15800 nM
COc1cccc(/C(O)=C2/C(=O)C(=O)N(c3cc(C)on3)C2c2cccs2)c1 (stereo not given) 14100 nM
COc1ccc2[nH]cc(CCNc3ncnc4ccc(-c5ccccc5C#N)cc34)c2c1 316 nM
COc1ccc2[nH]cc(CCNc3ncnc4ccc(-c5cccnc5)cc34)c2c1 1000 nM
CNc1ncnc2ccc(-c3cccc(OC)c3)cc12 501 nM
Cc1cccc(CNc2ncnc3ccc(-c4ccc5c(c4)OCO5)cc23)c1 316 nM
COc1cccc(-c2ccc3ncnc(NCCc4c[nH]c5ccc(OC)cc45)c3c2)c1 398 nM
COc1ccc2[nH]cc(CCNc3ncnc4ccc(-c5cccc(C#N)c5)cc34)c2c1 63.1 nM
COc1ccc2[nH]cc(CCNc3ncnc4ccc(-c5ccccc5OC)cc34)c2c1 251 nM
COc1ccc2[nH]cc(CCNc3ncnc4ccc(-c5ccc6c(c5)OCO6)cc34)c2c1 126 nM
CC(C)[C@H](CO)Nc1nc(Nc2cc(N)cc(Cl)c2)c2ncn(C(C)C)c2n1 20000 nM
O=c1/c(=C\c2ccc(O)cc2)sc2n1C(c1ccccc1)C(c1ccccc1)=NN=2 (stereo not given) 3550 nM
COc1ccc([C@@H](C)c2cc3c(cc2O)OCO3)cc1 1580 nM
COc1ccc([C@@H](Nc2ncccn2)c2cc3c(cc2O)OCO3)cc1 3160 nM

AC50, inactive:
CCC/C=C(\CCC)C(NS(=O)(=O)c1ccc(C(F)(F)F)cc1)c1ccc(-c2ccccc2)cc1 (stereo not given)
CCCC(=O)Nc1cc(-c2cn3cccnc3n2)ccc1OC
COc1ccc(C2C(C(=O)c3ccco3)=C(O)C(=O)N2Cc2cccnc2)cc1OC (stereo not given)
N#Cc1cc2[nH]c(=O)c(=O)[nH]c2cc1[N+](=O)[O-]
